According to PubChem BioAssay (NCATS):
Inconclusive results are not listed. A call without a number means that no potency is given here. Activity calls are given as the source filed them. Calls follow the shape of the dose curve; as a rule, active = well fitted cell-killing curve with a large enough effect; inconclusive = small, poorly fitted or top-dose-only effect, or effect the other way; inactive = flat fitted curve, though single readings scatter.

system: Tov112D; assay: Primary qHTS to identify gynecologic anti-cancer compounds using libraries of approved drugs and bioactive compounds (AID 1345084); settings: Gynecologic cancer cell panel viability, ATPlite luminescence, 48 h; series mostly up to 57.5 µM; also: nearly all actives have a fitted effect of over 55% in size
Procedure, shortened: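 Luminescence from the ATPlite ATP-monitoring reagent indicates viable cell number; lower signal means cytotoxicity. Cells received compound 16 h after seeding and were exposed for 48 h across five concentrations.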
Potency is read from the fitted curve at half-maximal effect.

Q: `CC(=O)NCc1cccc(OC[C@@H](O)CNCCc2ccc(NS(=O)(=O)c3ccccc3)cc2)c1` was tested. Which Potency did it give?
A: Its Potency is “inactive”.

Q: With `CC(C)(C)[C@H](NC(=O)c1ccc(N)c(Cl)c1)C(=O)N1CCC[C@H]1C(=O)N[C@H](C#N)CC(=O)O` as the compound, how does the Potency read?
A: The Potency was “inactive”.

Q: For `CCn1c(=O)n([C@H]2CCCN(c3nccc(-c4cc5ccccc5o4)n3)C2)c2ccccc21`, which Potency is on record?
A: The Potency was “inactive”.

Q: With `CCCn1cc2c(nc(NC(=O)Nc3ccc(OC)cc3)n3nc(-c4ccco4)nc23)n1` as the compound, how does the Potency read?
A: The Potency was “inactive”.

Q: For `CC(C)(O)C1Cc2c(ccc(C(=O)CCc3ccccc3)c2O)O1` (centres undefined), which Potency is on record?
A: Its Potency is 10 µM (active).

Q: How did the Potency turn out when `C/C=C/C=C/C=C/C(=O)O[C@@H]1C=C(CO)C(O)(C(=O)OC)[C@@]2(C)CCCC(C)(C)C12` (some centres undefined) was run?
A: Its Potency is “inactive”.

Q: For `c1cc(NCCc2c[nH]c3ccccc23)cc(Nc2ccncc2)c1`, which Potency is on record?
A: The Potency was “inactive”.

Q: Which Potency does the source give for `O=C(NCCCCCCCCNC(=O)C(Cl)Cl)C(Cl)Cl` here?
A: Its Potency is “inactive”.

Q: With `O=C(CNC(=O)c1cccc(C(F)(F)F)c1)N[C@@H]1CCN(Cc2ccc(Cl)cc2)C1` as the compound, how does the Potency read?
A: Its Potency is “inactive”.

Q: With `Nc1nc2c(cnn2CCCc2ccc(O)cc2)c2nc(-c3ccco3)nn12` as the compound, how does the Potency read?
A: The Potency was “inactive”.

Q: For `O=c1ccc2ccc(OCCCCN3CCN(c4cccc5sccc45)CC3)cc2[nH]1`, which Potency is on record?
A: The Potency was “inactive”.

Q: How did the Potency turn out when `NS(=O)(=O)Nc1ncnc(OCCOc2ncc(Br)cn2)c1-c1ccc(Br)cc1` was run?
A: Its Potency is “inactive”.

Q: `Cc1ccnn1-c1ccc(C(=O)N2CCN(S(=O)(=O)c3ccc(Cl)c(C(F)(F)F)c3)CC2)cc1` was tested. Which Potency did it give?
A: The Potency was “inactive”.

Q: How did the Potency turn out when `C/C=C/C=C/C=C/C(=O)O[C@@H]1C=C2COC(=O)[C@]2(O)[C@@]2(C)CCCC(C)(C)[C@H]12` was run?
A: Its Potency is “inactive”.

Q: `CN(c1ccc(NC(=O)Nc2ccccc2)cc1)S(=O)(=O)c1cnn(-c2ccc(F)cc2)c1` was tested. Which Potency did it give?
A: The Potency was “inactive”.

Q: Which Potency does the source give for `COC(=O)c1cc(Br)cnc1N1CCC(NC2CCCCC2)C(O)C1` (centres undefined) here?
A: The Potency was “inactive”.

Q: `CCc1cc2c(cc1CC)CC(NCC(O)c1ccc(O)c3[nH]c(=O)ccc13)C2` (centres undefined) was tested. Which Potency did it give?
A: Its Potency is “inactive”.

Q: For `CC(C)S(=O)(=O)NC[C@@H]1CC(c2ccc(N3CCCC3)c(F)c2)=NO1`, which Potency is on record?
A: Its Potency is “inactive”.

Q: `CCC(C)C(=O)O[C@H]1[C@H](O)[C@@]2(COC(C)=O)C(CC1(C)C)C1=CCC3[C@@]4(C)CC[C@H](O[C@@H]5O[C@H](C(=O)O)[C@@H](O)[C@H](O)[C@H]5O)[C@@](C)(CO)C4CC[C@@]3(C)[C@]1(C)C[C@@H]2O` (some centres undefined) was tested. Which activity change, negative = cytotoxicity did it give?
A: The activity change, negative = cytotoxicity was 6.69% [at 11.6 µM] (inactive).

Q: With `C[C@@H](c1ccc2nccn2c1)n1nnc2ncc(-c3cnn(C)c3)nc21` as the compound, how does the Potency read?
A: The Potency was “inactive”.

Q: With `Fc1ccc(-c2nc(-c3c(F)cccc3F)[nH]c2-c2ccncc2)cc1` as the compound, how does the Potency read?
A: Its Potency is “inactive”.

Q: With `Cc1cc(CS(=O)(=O)c2ccccc2)cc(OCc2ccc(CN3CCCC3CO)cc2)c1` (centres undefined) as the compound, how does the Potency read?
A: The Potency was “inactive”.

Q: `Cc1[nH]c2ccc(F)cc2c1-c1nc2c3cccnc3c3ncccc3c2[nH]1` was tested. Which Potency did it give?
A: Its Potency is 3.98 µM (active).

Q: Which Potency does the source give for `CCOC(=O)CCNc1cc(N2CCc3ccccc3CC2)nc(-c2cccnc2)n1` here?
A: Its Potency is “inactive”.

Q: With `Cc1csc2c(N[C@@H](C)CN3CCN(S(=O)(=O)c4ccc(Cl)c(Cl)c4)CC3)ncnc12` as the compound, how does the Potency read?
A: Its Potency is “inactive”.

Q: With `Cc1nc(Nc2cnn(C3CCNCC3)c2)nc2c1N(C)C(=O)c1cc3ccccc3cc1N2C` as the compound, how does the Potency read?
A: Its Potency is “inactive”.

Q: With `CN(C)C(CCOc1cccc2ccccc12)c1ccccc1` (centres undefined) as the compound, how does the Potency read?
A: The Potency was “inactive”.

Q: With `CC(C)c1ccc(NC(=O)c2cccs2)c(-c2nc3ccccc3[nH]c2=O)c1` as the compound, how does the Potency read?
A: The Potency was “inactive”.

Q: With `CCO[C@H]1CN(C2CCC(O)(c3ccc4c(c3)OCO4)CC2)C[C@@H]1NC(=O)CNC(=O)c1cccc(C(F)(F)F)c1` (some centres undefined) as the compound, how does the Potency read?
A: The Potency was “inactive”.

Q: With `CN1CCN(Cc2ccc(NC(=O)Cc3ccc(Oc4cc(NC(=O)C5CC5)ncn4)cc3)cc2C(F)(F)F)CC1` as the compound, how does the Potency read?
A: Its Potency is 5.62 µM (active).

Q: How did the Potency turn out when `CS/C=C/C(=O)O[C@@H]1CCC2=CC(=O)C(=C(C)C)C[C@]2(C)[C@H]1C` was run?
A: Its Potency is “inactive”.

Q: Which Potency does the source give for `Cc1c(OCc2cccc(-c3ccc(C(=O)O)cc3)c2)cc2c(c1C)C(=O)C(C1CCCC1)C2` (centres undefined) here?
A: The Potency was “inactive”.

Q: With `CC1(C)CCC(C)(C)c2cc(C#Cc3ccc(C(=O)O)cc3)ccc21` as the compound, how does the Potency read?
A: Its Potency is “inactive”.

Q: With `Clc1ccc(Cn2c(Cc3ccccc3)nc3ccccc32)cc1` as the compound, how does the Potency read?
A: The Potency was “inactive”.

Q: For `COc1cc2ncnc(Nc3cccc(I)c3)c2cc1OC`, which Potency is on record?
A: The Potency was “inactive”.

Q: With `CC(C)Nc1nc(Nc2ccccc2)nc(-c2ccccc2)n1` as the compound, how does the Potency read?
A: Its Potency is “inactive”.

Q: For `COCC(c1ccc(C(F)(F)F)cc1)N1CCN(C2(C)CCN(C(=O)c3c(C)ncnc3C)CC2)CC1C` (centres undefined), which Potency is on record?
A: Its Potency is “inactive”.

Q: With `CC(C)(C)Sc1c(CC(C)(C)C(=O)O)n(Cc2ccc(Cl)cc2)c2ccc(OCc3ccc4ccccc4n3)cc12` as the compound, how does the Potency read?
A: Its Potency is “inactive”.

Q: Which Potency does the source give for `CN(C)CCC(CSc1ccccc1)Nc1ccc(S(=O)(=O)NC(=O)c2ccc(N3CCN(Cc4ccccc4-c4ccc(Cl)cc4)CC3)cc2)cc1[N+](=O)[O-]` (centres undefined) here?
A: Its Potency is “inactive”.
